Experimental findings from paper PMC7819943, “Rice protein-binding microarrays: a tool to detect cis-acting elements near promoter regions in rice” are described below.

Whole data set: some 39,000 sequences, median “fluorescence intensity (a.u.)” near 4,300, cut for the highest 2% near 39,000. The sample holds the highest values, similar sequences and a random draw of the others, so the mix is not that of the screen.

The target of this assay is T1, OsSMF1 (Oryza sativa, UniProt Q6ZLB0 1-436).
T1 sequence: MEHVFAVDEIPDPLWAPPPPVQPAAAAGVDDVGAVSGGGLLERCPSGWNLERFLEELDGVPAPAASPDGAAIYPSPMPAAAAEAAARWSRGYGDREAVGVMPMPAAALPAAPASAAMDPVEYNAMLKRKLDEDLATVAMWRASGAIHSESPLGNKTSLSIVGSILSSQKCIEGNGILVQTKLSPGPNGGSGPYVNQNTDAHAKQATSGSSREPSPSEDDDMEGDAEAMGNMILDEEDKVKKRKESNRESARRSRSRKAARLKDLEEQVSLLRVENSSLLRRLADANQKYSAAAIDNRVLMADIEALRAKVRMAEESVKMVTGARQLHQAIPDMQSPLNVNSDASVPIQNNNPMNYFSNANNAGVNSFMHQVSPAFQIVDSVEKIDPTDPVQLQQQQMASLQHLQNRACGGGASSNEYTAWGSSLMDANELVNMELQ
As to the kind of experiment: protein-binding microarray (RPBM); PBS, 2% BSA, 51.3 ng/ul salmon testes DNA, 50 uM zinc acetate, 200 nM TF, 25 C, 1 h; high values mean tight binding. Particulars: protein: recombinant; tags: N-terminal polyhistidine and DsRed monomer fusion (pET32a); chain copies: 2; label: CyDye5-dUTP incorporated in the synthesized complementary strand; 3' TTTTT single-stranded linker to array surface; dsDNA, one strand shown. In a few lines: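 A custom Agilent array was converted to double-stranded form by primer extension with Cy5-dUTP and blocked with 2% BSA. Protein at 200 nM in PBS with 2% BSA, salmon testes DNA and 50 µM zinc acetate was applied for 1 h at 25 °C, followed by washing. The proteins were polyhistidine–DsRed N-terminal fusions of transcription factors, expressed in E. coli BL21-CodonPlus and Ni–NTA-purified. The binding signal is per-feature fluorescence intensity (arbitrary units) from an Axon 4000B scanner.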
As to “GGAACTTCTGTTTAGGCATTTGCACCTGAAATATGATCTGCGGAGTCACCTAGTGCAG”, the binding signal is 3190 fluorescence intensity (a.u.).

On to “CGTGGCACTTAGCGATGAGTGCTGTCGTCAGTAGCAATCCCGGAGTCACCTAGTGCAG”, for which the binding signal is 4620 fluorescence intensity (a.u.).

Turning to “GTGTGAGGTTCATGCTGGGCGGTGACGCGACGGCGGAGACCGGAGTCACCTAGTGCAG”, the binding signal was 6730 fluorescence intensity (a.u.).

Turning to “CTGGCACGTAAGCGTTACCGTGGCATGCCACGTCATCTCACGGAGTCACCTAGTGCAG”, the binding signal is 39600 fluorescence intensity (a.u.).

As for “TTTAATTCAAATGCCACCTAAGCACCACGTCAGCGAAACCCGGAGTCACCTAGTGCAG”, the binding signal was 42600 fluorescence intensity (a.u.).

On to “ACTCGTGGAGCCGGTGATGACGTGCCCAAGCTAGAGACAGCGGAGTCACCTAGTGCAG”, for which the binding signal was 7230 fluorescence intensity (a.u.).

With “CCTAACCGCCCAGCAGAGGCAAAGTGTGGTCGAAACCTAGCGGAGTCACCTAGTGCAG”, the binding signal is 49500 fluorescence intensity (a.u.).

On to “GGCTTAAGTCAAGCTAATTTTAGATATTTATTATTTTGTGCGGAGTCACCTAGTGCAG”, for which the binding signal is 3900 fluorescence intensity (a.u.).

For “CGCACCCGCACAGCACCACACCACCTGCCTAGCGCCAAGCCGGAGTCACCTAGTGCAG”, the binding signal is 3560 fluorescence intensity (a.u.).

Take “GGAACATGTATGCACCGAACCTGGTGCATGTCCACGTTCACGGAGTCACCTAGTGCAG”: the binding signal was 3740 fluorescence intensity (a.u.).

With “ACACTCCAGCATAGTTAATGTTTACTGCTAGGAGGATTCACGGAGTCACCTAGTGCAG”, the binding signal was 25600 fluorescence intensity (a.u.).

Consider “GCCGCCGCCGCCGGAGAAGATGATGGTGCCGCTGGATCCGCGGAGTCACCTAGTGCAG”, for which the binding signal was 43500 fluorescence intensity (a.u.).

Consider “CGCGGCGCGCACACGCCATGCCGGCATGCCGTGGCATACCCGGAGTCACCTAGTGCAG”, for which the binding signal is 3990 fluorescence intensity (a.u.).

Take “ACACGGCCTATAAATATCTAACCATCCTTTGCCTGTCGAGCGGAGTCACCTAGTGCAG”: the binding signal was 4970 fluorescence intensity (a.u.).

Turning to “GAGAGAGAGAGAGGGATTTCCCCTTGGCTCCGCGTCGATACGGAGTCACCTAGTGCAG”, the binding signal was 3520 fluorescence intensity (a.u.).

As for “TTTGGCATACCTGGAGCAGATCAGGCAGCACATGGCGAGGCGGAGTCACCTAGTGCAG”, the binding signal is 25600 fluorescence intensity (a.u.).

Turning to “AAAGGGCAGGCACATCGCTTTCGGGCCCTGTCACGTACCCCGGAGTCACCTAGTGCAG”, the binding signal was 3920 fluorescence intensity (a.u.).

Consider “GCGGAGGCCGCCGGCTGACGTGGCTCCCAACGGCCGGGAGCGGAGTCACCTAGTGCAG”, for which the binding signal is 21200 fluorescence intensity (a.u.).

With “TTGCAAACACAGGAATTACCGTTTGATTGAACCACAGGAACGGAGTCACCTAGTGCAG”, the binding signal was 12300 fluorescence intensity (a.u.).

For “GGGGAAGGAGAAGAGGAAGGAGAGGGGAGGAGGAGGAGGGCGGAGTCACCTAGTGCAG”, the binding signal is 3770 fluorescence intensity (a.u.).

With “TCCGAACATCCGCGTGTCTGCTTCTGCGCCAGCCCGAGCCCGGAGTCACCTAGTGCAG”, the binding signal is 44300 fluorescence intensity (a.u.).

With “GAACGACCCGAACTTATGACTCATTTATGGTTTGTTTCTCCGGAGTCACCTAGTGCAG”, the binding signal is 8680 fluorescence intensity (a.u.).

On to “GACCATAAGTGTCCACGTATGCAAAACTCGACCTCCGTTTCGGAGTCACCTAGTGCAG”, for which the binding signal is 13800 fluorescence intensity (a.u.).

For “CAGTGTTACATCATCGACCGGTTATCATCTTTGTTTCGATCGGAGTCACCTAGTGCAG”, the binding signal is 3580 fluorescence intensity (a.u.).

On to “CAAGGGAGCTGGTAACACTCATCATTTCCGTTCTTCAAATCGGAGTCACCTAGTGCAG”, for which the binding signal was 3250 fluorescence intensity (a.u.).

As to “TTGAAATGTTTAAGTTGTTTTAAAATTATTCTATATATTTCGGAGTCACCTAGTGCAG”, the binding signal is 37800 fluorescence intensity (a.u.).

On to “CTCTCCCGCCTCGCCCGTCGACGCCCGCGCCACGTGCAGCCGGAGTCACCTAGTGCAG”, for which the binding signal is 6190 fluorescence intensity (a.u.).

As to “CCACGAACAGCTACACGTCTCCTTCTCCTTCTTCGATTTCCGGAGTCACCTAGTGCAG”, the binding signal is 37400 fluorescence intensity (a.u.).

For the sequence “GAAGGAGAGGAGGAGAGGAGAGGAGAGAGGGAGGCAGCAGCGGAGTCACCTAGTGCAG”, the binding signal was 3280 fluorescence intensity (a.u.).

For “GCGTCACGTTCCTGTCGGCGGCGGCCAACGTGGCCCGCGTCGGAGTCACCTAGTGCAG”, the binding signal is 15200 fluorescence intensity (a.u.).

For the sequence “CCAAAGCTGCGCAGCACCCTGAACGGCACCACACCACGGACGGAGTCACCTAGTGCAG”, the binding signal is 57400 fluorescence intensity (a.u.).

Turning to “GTAGGTGACATGTGTGGTGTCACACTGACTCAGCCATCACCGGAGTCACCTAGTGCAG”, the binding signal is 10600 fluorescence intensity (a.u.).

Consider “GAATCTAGTAGCTTGCATCCTTTACATCTTCTCATCCTGTCGGAGTCACCTAGTGCAG”, for which the binding signal was 32700 fluorescence intensity (a.u.).

As to “CTGAAACCAACATCCAAGTCATCATGTCCAAGATGTCTCCCGGAGTCACCTAGTGCAG”, the binding signal was 6640 fluorescence intensity (a.u.).

Take “ATAAATACCGCGATAACCTCCTTAAATTCAAATAAATTTACGGAGTCACCTAGTGCAG”: the binding signal was 54800 fluorescence intensity (a.u.).

Take “TTTGTCCTACGTGGCGTACGCGTGGCAATCCAGTCATAATCGGAGTCACCTAGTGCAG”: the binding signal was 20400 fluorescence intensity (a.u.).

Consider “TTCTAATTACTATTTAAGCTTATCCTAATTAACTCACATGCGGAGTCACCTAGTGCAG”, for which the binding signal is 3230 fluorescence intensity (a.u.).

For “CCTCCTGCTCAGAGGCAGTTCGGTGACGAGCGGGTTGGAGCGGAGTCACCTAGTGCAG”, the binding signal was 24400 fluorescence intensity (a.u.).

For the sequence “TAACTTTGGAACAGGCTGATAAGGGTGGATCCTGCGGTTGCGGAGTCACCTAGTGCAG”, the binding signal is 3440 fluorescence intensity (a.u.).

As to “CCGCCACCCGCTGCCCGGGGAGCTCCGCCTTCACCTCCGCCGGAGTCACCTAGTGCAG”, the binding signal is 7820 fluorescence intensity (a.u.).

Regarding “CCGAGTCAATACTGCCACGTAGCGCGCCACGTCAGCGAAACGGAGTCACCTAGTGCAG”, the binding signal is 26300 fluorescence intensity (a.u.).

As for “TGGGAGTGCGTGGTGTGCGTGGCGTCGGTTCTTGCGGAGGCGGAGTCACCTAGTGCAG”, the binding signal was 5410 fluorescence intensity (a.u.).

For “TTCTCCGGCCGCCGCCGCCATCGCCGCCGGCCGTAGCATGCGGAGTCACCTAGTGCAG”, the binding signal was 56000 fluorescence intensity (a.u.).
